The target in the assay is PEG-3 (UniProt Q6IN02). Put plainly: GAPDH versus PEG-3 reporter suppression – cell-based, luminescence, counter-screen for PEG-3 promoter inhibitor project, SAR follow-up (AID 651551). The settings on record: HeLa PEG-Prom / GAPDH luciferase reporter, 6 or 24 h, run 3, 6 h; at 99 µM (top of the series). (In general: A counterscreen serves to expose hits that act by an unwanted route or on another target.)
As for `CCn1cc(C(=O)NCc2ccco2)c(=O)c2cc(S(=O)(=O)N3CCCC3)ccc21`, the inhibition % (higher = more inhibition) is 15.2%.
Consider `CCn1nc(C(=O)Nc2nc(-c3ccccn3)cs2)c2ccccc2c1=O`, for which the inhibition % (higher = more inhibition) turned out to be 39.7%.
The same measure for `COc1ccccc1Nc1nc(-c2sc(NC(=O)c3ccco3)nc2C)cs1`: 15.2%.
The same measure for `Cc1nc(NC(=O)c2ccccc2)sc1-c1csc(Nc2ccccc2)n1`: 27%; for `Cc1cc(NC(=O)c2ccccc2)n(-c2nc3ccccc3[nH]2)n1`: 76.2%.
The same measure for `COc1ccc(-n2nc(C(=O)NCC(=O)Nc3cccc(OC)c3)c3ccccc3c2=O)cc1`: -17.6%; for `Cc1cc(NC(=O)c2ccccc2C(F)(F)F)n(-c2nc3ccccc3[nH]2)n1`: 83.9%; for `Cc1cc(NC(=O)c2cccc(C)c2C)n(-c2nc3ccccc3[nH]2)n1`: 61.3%.
In the case of `CCCn1nc(C(=O)Nc2nc3ccccc3s2)c2ccccc2c1=O`, the inhibition % (higher = more inhibition) came out at 36.4%.
The same measure for `Cc1ccc(Cl)cc1Nc1nc(-c2sc(NC(=O)c3ccco3)nc2C)cs1`: 50.8%; for `COCCCNC(=O)c1ccc(Cn2c(=O)c3ccccc3n(Cc3ccccc3C#N)c2=O)cc1`: 12.9%; for `O=C(Nc1nc(-c2ccccc2)cs1)c1nn(-c2ccccc2)c(=O)c2ccccc12`: 11.7%.
Take `CCCn1nc(C(=O)Nc2nc(-c3ccccn3)cs2)c2ccccc2c1=O`: the inhibition % (higher = more inhibition) came to 34.4%.
In the case of `COc1ccc(-n2nc(C(=O)NCC(=O)Nc3ccc(OC)c(OC)c3)c3ccccc3c2=O)cc1` it was 27%; in that of `CCCn1nc(C(=O)Nc2nc(-c3ccncc3)cs2)c2ccccc2c1=O`, 24.5%.
In the case of `Cc1cc(NC(=O)c2ccccc2)n(-c2nc3ccccc3n2C)n1` it was 40.4%; in that of `Cc1nc(NC(=O)c2ccccc2)sc1-c1csc(Nc2ccccc2Cl)n1`, 19.9%.
For `O=C(Nc1nccs1)c1nn(-c2ccccc2)c(=O)c2ccccc12`, the inhibition % (higher = more inhibition) was 29.3%.
In the case of `Cc1cc(NC(=O)c2ccccc2C)n(-c2nc3ccccc3[nH]2)n1` it was 53.8%.
The same measure for `COc1ccc(Cl)cc1Nc1nc(-c2sc(NC(=O)c3ccccc3)nc2C)cs1`: 64.3%.
The same measure for `O=C(Nc1nc2ccccc2s1)c1nn(-c2ccccc2)c(=O)c2ccccc12`: -12.9%; for `COc1ccc(-n2nc(C(=O)NCC(=O)Nc3cc(OC)c(OC)c(OC)c3)c3ccccc3c2=O)cc1OC`: 9.38%; for `Cc1nc(NC(=O)c2ccccc2)sc1-c1csc(Nc2cccc(Cl)c2C)n1`: 49.3%.
